According to PubChem BioAssay AID1671192 (National Center for Advancing Translational Sciences (NCATS), 2021):
Results filed as inconclusive are left out. A number with no mark means an inactive call. The call rests on the fitted dose curve; in most records, active means well fitted curve in the direction sought with a large enough effect; inconclusive means small, poorly fitted or top-dose-only effect, or another doubt; inactive means no such curve, though single readings can be large or run the other way.

These molecules were tested against Polyunsaturated fatty acid lipoxygenase ALOX15 (Homo sapiens) (UniProt P16050) (assay: Counterscreen qHTS for inhibitors of human arachidonate 12S-lipoxygenase (ALOX12): ALOX15 Assay). Conditions: purified ALOX15 enzyme activity; series mostly up to 110 µM; activity change, negative = inhibition: at the top concentration.
In short: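 Xylenol orange–ferric complex formation, read as the 573 nm to 405 nm absorbance ratio, tracks product from 50 uM arachidonic acid turned over for 30 min at RT. Enzyme is 40 nM ALOX15, pH 7.5 HEPES buffer, compound-preincubated 15 min.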
Further: 0% is about no effect.

Chain of Polyunsaturated fatty acid lipoxygenase ALOX15 (Homo sapiens) (P16050 whole entry, looked up): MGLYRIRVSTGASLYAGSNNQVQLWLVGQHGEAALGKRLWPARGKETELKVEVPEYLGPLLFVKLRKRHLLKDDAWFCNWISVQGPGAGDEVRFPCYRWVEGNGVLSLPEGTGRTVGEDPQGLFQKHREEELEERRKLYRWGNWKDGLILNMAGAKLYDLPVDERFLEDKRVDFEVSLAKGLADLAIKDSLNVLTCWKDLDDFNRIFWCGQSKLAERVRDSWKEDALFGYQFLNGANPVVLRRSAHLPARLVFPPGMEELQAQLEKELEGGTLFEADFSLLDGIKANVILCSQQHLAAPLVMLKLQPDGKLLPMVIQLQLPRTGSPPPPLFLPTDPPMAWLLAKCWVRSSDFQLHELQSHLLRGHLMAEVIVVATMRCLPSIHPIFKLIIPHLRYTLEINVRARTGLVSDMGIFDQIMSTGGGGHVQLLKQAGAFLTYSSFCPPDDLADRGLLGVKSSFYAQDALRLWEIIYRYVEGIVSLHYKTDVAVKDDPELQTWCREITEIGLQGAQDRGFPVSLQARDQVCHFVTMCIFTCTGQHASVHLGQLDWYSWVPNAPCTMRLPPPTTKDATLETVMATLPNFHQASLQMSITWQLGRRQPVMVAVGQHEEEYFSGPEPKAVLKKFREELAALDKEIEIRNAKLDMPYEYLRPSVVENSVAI

Row | Compound | activity change, negative = inhibition
1 | CC(C)CN1CCC(c2nc3ccc(F)cc3c(=O)[nH]2)CC1 | 0.556% [at 146 µM]
2 | Cc1ccc(CN2CCC3(CC2)Cc2ccccc2CNC3=O)cc1C | -22.2%
3 | CN1CCC(C(=O)N2Cc3ccccc3OC3(CCN(C(=O)N(C)C)CC3)C2)CC1 | -19.9%
4 | CCN1CCCC2(Cc3ccccc3CN([S+](=O)([O-])c3ccccc3)C2)C1 (stereo not drawn) | -25.9%
5 | O=C1Nc2ccccc2CC12CN(Cc1c[nH]c3ccccc13)C2 | -21.2% [at 146 µM]
6 | CN1CC(=O)N(C2CCCNCC2)Cc2c1ncnc2N1CCC(N2CCCC2)CC1 (stereo not drawn) | 3.04%
7 | CN1CC(=O)N(C2CCCNC2)Cc2c1ncnc2N1CCSCC1 (stereo not drawn) | -29.8%
8 | NCCC(=O)N1Cc2ccccc2CC2(CCCCN2CC2CCNCC2)C1 (stereo not drawn) | 12%
9 | COc1ccc2c(c1)CCCN2C1CNC1 | -22.1% [at 233 µM]
10 | O=C(c1cc(C2CC2)nc2onc(C3CCNCC3)c12)N1CCCCC1 | -1.94%
11 | Cc1ccc(C(=O)N2CCc3nc(C4CC4)nc(-c4ccc(Cl)cc4)c3C2)cc1 | -24.7%
12 | O=C(O)C1=NOC2CN(Cc3c(F)cccc3Cl)CC12 (stereo not drawn) | -9.49% [at 146 µM]
13 | Fc1ccc(OC2CN(Cc3cccc4ccccc34)C2)cc1F | -31.8% [at 146 µM]
14 | O=C1NCc2ccccc2CC12CCN(Cc1cnc3ccccc3c1)CC2 | -0.708%
15 | O=C1NCc2ccccc2CC12CCCN(CCCc1ccccc1)C2 (stereo not drawn) | -29.9% [at 146 µM]
16 | O=C(NC1CC1)c1cc(C2CC2)nc2onc(C3CCNCC3)c12 | -21.6% [at 146 µM]
17 | CC(C)NC(=O)N1CNC(=O)C12CCN(C(=O)CN)CC2 | -19.6% [at 146 µM]
18 | O=C(O)CCC(=O)N1Cc2ccccc2CC2(CCCN2Cc2cccnc2)C1 (stereo not drawn) | 1.74%
19 | COCCNC(=O)c1cc(C)nc2onc(C3CCNC3)c12 (stereo not drawn) | -0.291% [at 146 µM]

Row | Compound | activity change, negative = inhibition
20 | COc1cccc(-c2ccc(CN3C4CCC3CN(C(=O)Nc3ccccc3F)C4)cc2)c1 | -19%
21 | Cc1ccc(C(=O)N2CCC(N3Cc4ccccc4C3=O)CC2)cc1 | 9.7% [at 146 µM]
22 | FC(F)(F)c1ccc(N2C3CCC2CN(Cc2cccc(-c4cccs4)c2)C3)cc1 | 0.0453%
23 | CN1CC(=O)N(C2CCNCC2)Cc2c1ncnc2N1CCC(O)CC1 | -4.21%
24 | Cc1ccc(-c2ccccc2C=O)cc1Cl | -17% [at 146 µM]
25 | CCC(=O)N1Cc2ccccc2CC2(CCCCN2CC2CCOCC2)C1 (stereo not drawn) | 15.2%
26 | COc1ccc(C(=O)N2Cc3ccccc3CC23CCCN(C(=O)CCCN)C3)cc1 (stereo not drawn) | -10.5%
27 | CC(C)OCCCNc1ncnc2c1CN(C1CCCNCC1)C(=O)CN2C (stereo not drawn) | -3.71%
28 | CN(C)CCCC(=O)N1Cc2ccccc2CC2(CCCCN2CC2CCNCC2)C1 (stereo not drawn) | -16.9%
29 | CN1CC(=O)N(C2CCNC2)Cc2c1ncnc2N1CCC(N2CCCCC2)CC1 (stereo not drawn) | -8.21%
30 | O=C1NCc2ccccc2CC12CCN(Cc1ccccc1F)C2 (stereo not drawn) | 1.86% [at 146 µM]
31 | N#Cc1cccnc1-c1cccc(C(=O)O)c1 | -10.8% [at 146 µM]
32 | CN1CC(=O)N(C2CCCNCC2)Cc2c1ncnc2N1CCC(C#N)CC1 (stereo not drawn) | -15.6%
33 | CN1CC(=O)N(C2CCCNCC2)Cc2c(NCCc3ccccc3F)ncnc21 (stereo not drawn) | -27.6%
34 | NCc1ccc(-c2cc(C(F)(F)F)ccc2Cl)cc1 | 81.7% [at 146 µM]
35 | O=C1NCc2ccccc2CC12CCN(Cc1cnc3ccccc3c1)C2 (stereo not drawn) | -15.6%
36 | O=C1Nc2ccccc2CN(CC2CC2)C12CCNCC2 | -9.42%
37 | O=c1[nH]c(C2CCCN(Cc3ccc(-c4ccccc4)cc3)C2)nc2ccc(F)cc12 (stereo not drawn) | -25.5%
38 | CC1CCCN1c1ncnc2c1CN(C1CCCNCC1)C(=O)CN2C (stereo not drawn) | -14.6% [at 146 µM]
